FMDV inh – High Throughput Screening for Foot and Mouth Disease Virus Antivirals | FMDV antiviral cell-based qHTS | Potency, µM (doses to about 57.9 µM), hits mostly inhibitors | 410,000 compounds, 1.2% hits; calls by dose curve; tested in HEK293T cells; note: read-out not given here; nearly all actives have a fitted effect of over 45% in size
Vaccinia mCherry – qHTS for Stage-Specific Inhibitors of Vaccinia Orthopoxvirus: mCherry Reporter Primary qHTS; AID 720579, 2013; Potency, µM (highest dose often 36.5 µM), hits mostly inhibitors; 310,000 compounds, 0.63% hits; Vaccinia virus mCherry reporter infection, fluorescence; calls by dose curve; tested in A549 cells; note: nearly all actives have a fitted effect of over 35% in size
Vaccinia Venus – qHTS for Stage-Specific Inhibitors of Vaccinia Orthopoxvirus: Venus Reporter Primary qHTS; Vaccinia virus Venus reporter expression, fluorescence; Potency, µM (doses to about 36.5 µM), most hits filed as inhibitors; 330,000 compounds, 0.46% hits; AID 720580, 2013; calls by dose curve; tested in A549 cells; note: nearly all actives have a fitted effect of over 30% in size
HCMV inh – qHTS Assay for inhibitors of the human cytomegalovirus (HCMV); HFF cells, HCMV-luciferase reporter, 72 h; stronger effect = lower value; 410,000 compounds, 4.5% hits; activity change, negative = inhibition, % at 57.5 µM; in the data active = activity change below about -60%; inconclusive = no clear call, values can overlap the other calls; inactive = above about -39%
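Two-dose cell screen: HFF monolayers treated with compounds and infected with luciferase-expressing HCMV at 1 PFU/cell, 72 h at 37C, then lysed for luciferase measurement.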
Giardia FBPA inh – qHTS Assay for Inhibitors of Fructose-1,6-bisphosphate Aldolase from Giardia Lamblia | A8B2U2 | purified Giardia FBPA | Potency, µM (series often up to 59.6 µM), hits mostly inhibitors | 290,000 compounds, 0.71% hits | AID 2451, 2010; note: nearly all actives have a fitted effect of over 55% in size
Target sequence (A8B2U2 whole entry, looked up): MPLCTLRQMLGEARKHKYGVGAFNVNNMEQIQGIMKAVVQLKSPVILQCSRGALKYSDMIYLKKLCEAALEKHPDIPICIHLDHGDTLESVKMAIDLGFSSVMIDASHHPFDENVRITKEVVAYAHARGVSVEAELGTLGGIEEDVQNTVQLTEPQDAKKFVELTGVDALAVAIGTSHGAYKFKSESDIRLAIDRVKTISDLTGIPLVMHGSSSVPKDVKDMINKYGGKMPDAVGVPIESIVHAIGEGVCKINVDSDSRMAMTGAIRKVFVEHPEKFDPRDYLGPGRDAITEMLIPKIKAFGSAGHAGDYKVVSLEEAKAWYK
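Giardia FBPA (40 nM reagent) was preincubated 10 min at RT with compound (up to 57.5 uM final), then substrate plus GAPDH/TPI/NAD/arsenate coupling system with diaphorase/resazurin was added; resorufin fluorescence (525/598 nm) was read after 20 min.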
HCV inh – qHTS Assay for Inhibitors of Hepatitis C Virus (HCV); Huh7.5.1 HCVcc-Cre infection, luciferase reporter, 44 h; Potency, µM (top dose mostly 41.8 µM), actives largely listed as inhibitors; 340,000 compounds, 3.4% hits
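1,000 cells/well; 4 h culture; + compound; + HCVcc-Cre (~0.5 moi); 44 h; luciferase substrate, RT 15 min; read 15 sec.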
Large screens that a line does not name were inactive; ! = not active in a repeat. A selection: hits, their analogues and other compounds. The true share with any hit is near 7.5%. Unless noted, calls come from the whole dose curve; as a rule, active = well fitted curve in the direction sought with a large enough effect; inconclusive = small, poorly fitted or top-dose-only effect, or another doubt; inactive = no such curve, though single readings can be large; an effect the other way counts as inactive or inconclusive.

Cc1cccc(C)c1OCC(O)Cn1c2ccccc2c2ccccc21 (stereo not given)	FMDV inh inconclusive, HCV inh inconclusive (no result: Vaccinia mCherry, Vaccinia Venus)
O=C(O)COCC(=O)N1CCCN(c2nccc(C(F)(F)F)n2)CC1	none (no result: Vaccinia mCherry, Vaccinia Venus, HCMV inh)
COCCN(C(=O)CCl)C(C(=O)NC1CCCCC1)c1ccccc1C (stereo not given)	FMDV inh 20µM, Vaccinia mCherry inconclusive, Vaccinia Venus inconclusive, HCMV inh -98, HCV inh inconclusive
Cc1ccc(S(=O)(=O)c2cc3c(=O)n4ccccc4nc3n(C3CCCCC3)c2=N)cc1	FMDV inh inconclusive, HCV inh 13µM (no result: Giardia FBPA inh)
Cc1ccc(NC(=O)NC2CCCCC2)cc1Cl	none (no result: Vaccinia mCherry, Vaccinia Venus)
Clc1ccc(Cn2ncc3c(N4CCCCC4)ncnc32)cc1	FMDV inh inconclusive, HCV inh inconclusive (no result: Vaccinia mCherry)
O=C(c1cccc(S(=O)(=O)N2CCCCC2)c1)N1CCCCC1	none (no result: Vaccinia mCherry, Vaccinia Venus)
COc1cc2c(cc1NC(=O)COC(=O)[C@@H](NC(=O)c1ccccc1)C(C)C)oc1ccccc12	HCV inh 7.1µM
O=C(NCc1ccccc1Cl)c1cccc2c1C(=O)c1ccc(-c3ccc(OC(F)(F)F)cc3)cc1S2(=O)=O	Vaccinia mCherry inconclusive, Vaccinia Venus 10µM (no result: HCMV inh, Giardia FBPA inh)
Cc1ccc(NC(=O)CN2C(=O)C3C4C=CC(C4)C3C2=O)cc1S(=O)(=O)N(C)C (stereo not given)	HCMV inh -103
COc1cc2c(c(OC)c1O)-c1ccc(OC)c(=O)cc1C(NC(=O)C(F)(F)F)CC2 (stereo not given)	Vaccinia Venus inconclusive, HCMV inh -90 (no result: Giardia FBPA inh)
Cc1cc(/C=C(\C#N)C(=O)Nc2ccc(F)cc2)c(C)n1-c1ccc(N2CCOCC2)c([N+](=O)[O-])c1	FMDV inh inconclusive, HCMV inh -79, HCV inh inconclusive (no result: Vaccinia mCherry, Vaccinia Venus)
NS(=O)(=O)c1ccc(NC(=O)CN2C(=O)C3C4C=CC(C4)C3C2=O)cc1 (stereo not given)	HCV inh inconclusive
O=[N+]([O-])c1cc(S(=O)(=O)Nc2ccccc2)ccc1N1CCN(c2ccc(O)cc2)CC1	Giardia FBPA inh inconclusive
Cc1cc(C)cc(C(=O)N(C)C2CCCN(Cc3ccccc3F)C2)c1 (stereo not given)	HCV inh 13µM (no result: Vaccinia mCherry, Vaccinia Venus)
NC(=O)c1cc([N+](=O)[O-])ccc1NCc1cccc([N+](=O)[O-])c1	Vaccinia mCherry inconclusive (no result: Giardia FBPA inh)
Cc1cccc(N2CCN(CC(O)COc3ccccc3)CC2)c1 (stereo not given)	none (no result: Giardia FBPA inh)
CCN1/C(=N\N)c2cccc3cccc1c23	Giardia FBPA inh 10µM (no result: Vaccinia mCherry, Vaccinia Venus)
O=C(Nc1ccccc1F)c1cnc(N2CCCCC2)c2ccccc12	none (no result: Giardia FBPA inh, HCV inh)
COc1ccc(CNC(=O)Nc2ccc3c(c2)N(C)C(=O)c2ccccc2S3)cc1	none (no result: Giardia FBPA inh, HCV inh)
COC(=O)c1cccc(Cn2c(Cl)c(/C=N/NC(=O)c3ccco3)sc2=O)c1	none (no result: Vaccinia mCherry, Vaccinia Venus, Giardia FBPA inh)
CCN1C(=O)/C(=C/c2ccc(N3CCCC3)cc2)NC1=S	HCMV inh -65, HCV inh inconclusive
O=C(N/N=C\c1ccc([N+](=O)[O-])o1)C1COc2ccccc2O1 (stereo not given)	Vaccinia mCherry inconclusive, Vaccinia Venus inconclusive, HCMV inh -84, HCV inh inconclusive
CN1CCN(/N=C/c2ccc(-c3ccccc3)cc2)CC1	Vaccinia mCherry inconclusive, HCMV inh -85
COc1ccc(NS(=O)(=O)c2cc(NC(=O)c3ccc(Cl)cc3)ccc2N2CCOCC2)cc1	Vaccinia mCherry inconclusive, HCMV inh inconclusive, HCV inh 7.9µM (no result: Giardia FBPA inh)
N#Cc1ccc(-c2cccnc2)nc1SCc1ccc(Cl)cc1Cl	FMDV inh inconclusive
N#Cc1ccc(C#Cc2ccc3oc4ccccc4c(=O)c3c2)cc1	none (no result: Giardia FBPA inh)
Cc1n(C)c2cc(Cl)ccc2[n+]1Cc1ccccc1	HCMV inh -60
CCn1c(-c2ccccc2F)nc2cc(NC(C)=O)cc(C(=O)N3CCCC3c3nccs3)c21 (stereo not given)	none (no result: HCMV inh, Giardia FBPA inh, HCV inh)
O=C(Nc1ccc(Cl)c(S(=O)(=O)N2CCOCC2)c1)c1ccc2c(c1)OCCO2	HCMV inh -62, HCV inh 10µM
C=CCN(C(=O)c1cccc(S(=O)(=O)N2CCN(C)CC2)c1)c1nc(-c2ccccc2)cs1	FMDV inh inconclusive, HCV inh 25µM (no result: Vaccinia mCherry)
Cn1c(=O)c2ncn(CC(=O)N=Nc3c(O)[nH]c4ccccc34)c2n(C)c1=O	none (no result: FMDV inh, Vaccinia mCherry, Vaccinia Venus, HCMV inh, HCV inh)
CC(OC(=O)c1ccc(Cl)nc1)C(=O)NCc1ccc2c(c1)OCO2 (stereo not given)	HCV inh inconclusive (no result: Giardia FBPA inh)
CC(=O)n1cc([C@H]2C=C(C(=O)N3CCN(Cc4ccc5c(c4)OCO5)CC3)O[C@@H](OCCCCO)C2)c2ccccc21	HCV inh inconclusive
OC(COc1ccccc1)CN1CCN(C(c2ccccc2)c2ccccc2)CC1 (stereo not given)	HCV inh 7.9µM (no result: Vaccinia mCherry, Vaccinia Venus)
c1cncc(OC2CCN(Cc3ccc4c(c3)CN(Cc3nc5ccccc5s3)CCO4)CC2)c1	none (no result: HCMV inh, Giardia FBPA inh, HCV inh)
COc1ccc(CN2CCN(S(=O)(=O)c3ccc(NC(C)=O)cc3)CC2)c(OC)c1OC	HCMV inh -98!, Giardia FBPA inh inconclusive
CCc1ccc(-n2c(=O)c3c4c(sc3n(CC(=O)c3ccc(F)cc3)c2=O)CCC4)cc1	HCMV inh -88 (no result: Giardia FBPA inh, HCV inh)
COC(=O)[C@@H]1[C@@H](CO)[C@@H]2Cn3c(ccc(Br)c3=O)[C@@H]2N1CC1CCCC1	none (no result: FMDV inh, Vaccinia mCherry, Vaccinia Venus, Giardia FBPA inh, HCV inh)
CC(=O)c1ccc(N2CCN(c3ncnc4c3cnn4-c3cc(Cl)ccc3C)CC2)cc1	FMDV inh 14µM, Vaccinia mCherry inconclusive (no result: Giardia FBPA inh, HCV inh)
CC(C)CCN1C(N(C)C)=NC[C@@H]1C	none (no result: Giardia FBPA inh)
COc1ccccc1CNS(=O)(=O)c1ccc(-c2cc(C)no2)cc1	FMDV inh inconclusive, HCMV inh -60, HCV inh inconclusive (no result: Vaccinia mCherry, Vaccinia Venus, Giardia FBPA inh)
Clc1ccc2nc(N3CCNCC3)nc(-c3ccccc3)c2c1	HCMV inh inconclusive, HCV inh 10µM
O=C(NCc1ccccc1Br)c1cccc2c1C(=O)c1ccc(N3CCC(Cc4ccccc4)CC3)cc1S2(=O)=O	none (no result: HCMV inh, Giardia FBPA inh)
O=C(c1ccccc1)N(Cc1nc2ccccc2c(=O)[nH]1)C1CCCC1	none
CCC(=O)c1ccc(OCC(O)CN(C)C2CCCCC2)cc1 (stereo not given)	HCV inh inconclusive (no result: Vaccinia mCherry)

Bioassay records from PubChem.
